Data from PubChem BioAssay AID743445 (Broad Institute, 2014).
The campaign covered roughly 310,000 compounds. About 1,700 (0.55%) were called active. This excerpt belongs to a sample that is enriched for actives. Unmarked numbers belong to inactive results. Rule as the data show it: active = inhibition above about 50%; inactive = the rest.

Target: Histone-lysine N-methyltransferase NSD2 (Homo sapiens) (UniProt O96028)
Test: blockers of NSD2 lysine methylation activity – biochemical, AlphaScreen, single concentration, set 2, primary screen (AID 743445)
Conditions: NSD2 peptide methylation, 120 min, at 12.5 µM, active compounds read high

Sequence of Histone-lysine N-methyltransferase NSD2 (Homo sapiens) (O96028 whole entry, looked up): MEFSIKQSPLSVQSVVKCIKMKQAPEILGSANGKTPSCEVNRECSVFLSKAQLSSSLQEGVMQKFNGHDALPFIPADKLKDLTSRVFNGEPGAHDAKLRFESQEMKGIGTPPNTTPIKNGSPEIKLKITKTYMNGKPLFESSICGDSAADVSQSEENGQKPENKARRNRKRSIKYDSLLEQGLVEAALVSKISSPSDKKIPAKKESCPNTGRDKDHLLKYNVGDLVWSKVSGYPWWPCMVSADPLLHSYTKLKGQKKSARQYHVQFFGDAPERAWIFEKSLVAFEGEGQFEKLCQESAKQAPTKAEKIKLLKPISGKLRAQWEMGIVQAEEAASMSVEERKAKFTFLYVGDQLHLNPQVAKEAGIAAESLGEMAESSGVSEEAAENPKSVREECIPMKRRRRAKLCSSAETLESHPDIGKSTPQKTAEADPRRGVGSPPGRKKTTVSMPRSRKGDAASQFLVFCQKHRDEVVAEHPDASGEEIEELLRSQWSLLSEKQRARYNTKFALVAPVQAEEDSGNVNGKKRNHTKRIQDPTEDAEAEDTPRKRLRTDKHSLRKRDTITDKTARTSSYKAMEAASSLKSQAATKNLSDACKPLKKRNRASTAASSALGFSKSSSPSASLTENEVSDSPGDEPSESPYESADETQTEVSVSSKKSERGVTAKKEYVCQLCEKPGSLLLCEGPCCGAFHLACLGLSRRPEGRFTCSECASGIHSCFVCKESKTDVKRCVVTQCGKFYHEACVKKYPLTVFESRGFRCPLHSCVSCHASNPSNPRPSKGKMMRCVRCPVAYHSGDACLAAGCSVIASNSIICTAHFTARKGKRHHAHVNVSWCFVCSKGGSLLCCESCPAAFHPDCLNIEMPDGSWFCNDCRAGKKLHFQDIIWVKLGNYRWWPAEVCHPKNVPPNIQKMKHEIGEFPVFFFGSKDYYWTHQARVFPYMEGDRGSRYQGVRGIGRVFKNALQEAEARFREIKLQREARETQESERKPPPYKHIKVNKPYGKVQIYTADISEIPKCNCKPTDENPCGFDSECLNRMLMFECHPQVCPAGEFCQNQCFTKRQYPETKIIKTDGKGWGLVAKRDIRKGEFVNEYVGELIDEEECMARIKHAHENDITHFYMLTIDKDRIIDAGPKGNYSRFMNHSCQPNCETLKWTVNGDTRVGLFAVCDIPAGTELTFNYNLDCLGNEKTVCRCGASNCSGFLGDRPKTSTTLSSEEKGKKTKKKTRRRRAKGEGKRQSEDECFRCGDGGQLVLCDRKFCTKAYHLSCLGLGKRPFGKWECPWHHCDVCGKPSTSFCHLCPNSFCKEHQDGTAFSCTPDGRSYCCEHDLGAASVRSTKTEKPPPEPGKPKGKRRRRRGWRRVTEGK

Row | Structure (SMILES) | inhibition
1 | CCOc1ccccc1Nc1nnc(SCc2ccc(C(=O)OC)o2)s1 | 103% (active)
2 | O=C(CSc1nnc(-c2cccc(Cl)c2)n1Cc1ccco1)Nc1ccc(OCc2ccccc2)cc1 | -1.47%
3 | CCOC(=O)c1c(C)[nH]c2c1-c1ccccc1C(=O)C2=O | 82.9% (active)
4 | O=C(CCCCCN1C(=O)C2C3C=CC(C3)C2C1=O)Nc1ccccc1 (configuration not stated) | -10.2%
5 | Cc1ccc(S(=O)(=O)/N=C2\C=C(NS(=O)(=O)c3ccc(C)cc3)C(=O)c3ccccc32)cc1 | 186% (active)
6 | CCNC(=O)C1(C)CCN(C(=O)c2ccccc2)C1 (configuration not stated) | -2.2%
7 | CCC(=O)N1CCc2cc(S(=O)(=O)NC(C(=O)N3CCc4ccccc4C3)C(C)C)ccc21 (configuration not stated) | 59.8% (active)
8 | CCOc1ccc(Cl)cc1-c1cc(C(=O)NCc2cccs2)[nH]n1 | 0.509%
9 | COc1cc(C(=O)Nn2c(CC(C)C)nc3ccccc3c2=O)cc(OC)c1OC | -1.2%
10 | C/C(=N/NC(=O)CCc1ccccc1)c1ccco1 | 51.2% (active)
11 | Cc1nn(-c2ccccc2)c(Cl)c1/C=C/C(=O)c1ccc(O)cc1 | -0.695%
12 | c1csc(-c2nnc(SCc3nc4ccccc4[nH]3)o2)c1 | -7.8%
13 | O=C(CN1CCC(O)(c2ccccc2)CC1)Nc1ccc2c(c1)OCCO2 | -3.29%
14 | Cc1ccc(-n2c(SCC(=O)Nc3cccc4ccccc34)nnc2-c2ccco2)cc1 | -0.2%
15 | CN(CCc1ccccc1)C(=O)Cn1nc(-c2ccccc2)ccc1=O | 4.36%
16 | COc1ccc(OC)c(-c2csc(-c3cccs3)n2)c1 | 126% (active)
17 | O=C(Cc1cccs1)Nc1nnc(C2CC2)s1 | 3.72%
18 | O=c1[nH]c(CN2CCOCC2)nc2scc(-c3ccccc3)c12 | -2.17%
19 | O=C(NCCCn1ccnc1)C1CCCN(S(=O)(=O)c2cc(Cl)ccc2Cl)C1 (configuration not stated) | -2.69%
20 | Cn1ncc2c(Nc3cccc4ccccc34)ncnc21 | 58.9% (active)
21 | COc1ccc(OC)c(-c2csc(NC(=O)COC(=O)C3CC3)n2)c1 | -2.87%
22 | Oc1ccc(CNc2ccccc2O)cc1 | 85.7% (active)
23 | Clc1ccc(C2=CSC3=Nc4cccc5cccc(c45)N23)cc1 | 125% (active)

Row | Structure (SMILES) | inhibition
24 | O=C(Nc1ccccc1[N+](=O)[O-])C1C(c2ccccc2)=C1c1ccccc1 | -5.32%
25 | COc1cccc(-c2cc(CNC(=O)[C@@H](Cc3ccccc3)NC(=O)[C@H]3O[C@@H](n4cnc(C(N)=O)n4)[C@H](O)[C@@H]3O)no2)c1 | -0.483%
26 | Cc1nnc(SCC(=O)NCc2cccs2)[nH]c1=O | -1.95%
27 | O=C(CSc1nnc(-c2ccccc2)n1Cc1ccco1)Nc1ccccc1-c1ccccc1 | 6.7%
28 | CCCC1CCC2(CCCN2CCOC(=O)NCc2ccccc2)CC1 (configuration not stated) | -1.02%
29 | O=C(NN=Cc1ccc(N2CCOCC2)cc1)c1cc2ccccc2cc1O | -0.134%
30 | O=C(Nc1ccc(Cl)cc1)C1Cc2c(-c3ccc4c(c3)OCO4)ccnc2O1 (configuration not stated) | -1.29%
31 | CCCCN1CCN(C(=O)c2ccc3c(c2)NC(=O)C(C)(C)O3)CC1 | 8.11%
32 | O=C(NCCCN1CCOCC1)c1cc(-c2cccc(O)c2)on1 | -0.66%
33 | CCc1nc2c(OCCOc3ccccc3)cccn2c1N(C)C(=O)c1ccc(OC)cc1 | -0.87%
34 | CCN(CC)CCn1c2ccc(Cl)cc2c2nc(C)sc21 | 14.7%
35 | Cc1ccccc1-n1nc(C)c2c1N=C1C(Cl)=CC(Cl)=CN1C2c1ccc(C(=O)O)cc1 (configuration not stated) | 51.3% (active)
36 | O=C(C1CCN(S(=O)(=O)c2ccccc2)CC1)N1CCN(C2CCCCC2)CC1 | 0.491%
37 | Cc1ccc(-c2ccc(/C=N/NC(=O)CN3CCOCC3)o2)cc1[N+](=O)[O-] | 59.9% (active)
38 | Cc1cc(C)cc(-c2nnc(SCC(=O)NC3CC3)o2)c1 | 0.103%
39 | CCN1CCCC1Cn1cnc2c([nH]c3cc(OC)ccc32)c1=O (configuration not stated) | -4.76%
40 | CCOC(=O)[C@]12CCCC=C1N(CCC1=CCCCC1)C(=O)[C@H](CC(=O)NCCCCc1ccccc1)C2 | 1.69%
41 | CCN(CC)S(=O)(=O)c1ccc(N2CCOCC2)c(NC(=O)C(C)Oc2ccc(F)cc2)c1 (configuration not stated) | -1.83%
42 | O=S(=O)(c1ccccc1)N1CCC(c2nc3ccccc3o2)CC1 | -2.44%
43 | CC(=O)N1CCc2cc(S(=O)(=O)NCCC(=O)N3CCCC3)ccc21 | -3.38%
44 | Cn1ncc2c(NNC(=O)Cc3cccc4ccccc34)ncnc21 | -5.08%
45 | COc1cc(/C=C/C(=O)n2cnc3ccccc32)cc(OC)c1OC | 0.939%
46 | CSc1nccc(-c2ccc(S(=O)(=O)Nc3ccc(C(O)(C(F)(F)F)C(F)(F)F)cc3)s2)n1 | 3.98%

Row | Structure (SMILES) | inhibition
47 | Cc1ccccc1NC(=O)COC(=O)c1ccc(Sc2ncn[nH]2)c([N+](=O)[O-])c1 | -0.523%
48 | O=C(N/N=C/c1cccnc1)c1cc2ccccc2cc1O | 4.16%
49 | CC(=O)NC(=S)NNC(=O)c1ccc(Br)cc1 | -3.53%
50 | Cc1cc(=O)[nH]c(N/N=C/c2ccc3c(c2)OCCO3)n1 | -3.07%
51 | CCOC(=O)c1ccccc1OC(=O)Oc1ccccc1C(=O)OCC | -0.93%
52 | CC1(C(=O)Nc2cccc3c2CCCC3)CCN1C(=O)CCc1ccc(Cl)cc1Cl (configuration not stated) | -2.57%
53 | O=C(Cn1c(=O)sc2ccccc21)Nc1ccc2c(c1)OCCO2 | 6.04%
54 | Cc1nc2c(OCc3cccc(Cl)c3)cccn2c1N(C)CC1CC1 | 1.55%
55 | O=C(NCc1cccs1)C1CCN(S(=O)(=O)c2ccccc2[N+](=O)[O-])CC1 | -1.94%
56 | Cc1ccc(Cn2cc(COC(=O)N(C)Cc3ccccc3)nn2)cc1 | -1.9%
57 | COCCNC(=O)Nc1ccc2nc(-c3ccco3)c(-c3ccco3)nc2c1 | 104% (active)
58 | CCN1CCN(C(=O)C2CCCN(S(=O)(=O)c3ccc(OC)c(OC)c3)C2)CC1 (configuration not stated) | -0.758%
59 | O=C(CSc1nc2ccccc2n1Cc1ccccc1Cl)N/N=C\c1c[nH]c2ccccc12 | 3%
60 | Cc1ccc(-n2c(SCC(=O)Nc3ccc(S(=O)(=O)Nc4nccs4)cc3)nnc2-c2cccnc2)cc1 | 6.22%
61 | COc1ccc(S(=O)(=O)N2CCCC(C(=O)NCCCn3ccnc3)C2)cc1OC (configuration not stated) | 57.8% (active)
62 | COc1cccc(-c2cc3nc(NCc4ccccc4OC)n(C)c(=O)c3s2)c1 | -2.63%
63 | O=C1C=CC(=O)N1c1ccc(N2CCCCC2)cc1 | 51.2% (active)
64 | CCNC(=O)C1(C)CCCN(C(=O)c2c(C)noc2C)C1 (configuration not stated) | -2.53%
65 | COCC(C)n1c(SCC(=O)NC2CCCCC2C)nc2ccccc2c1=O (configuration not stated) | 52.7% (active)
66 | O=C(CNC(=O)C1COc2ccccc2O1)N/N=C/c1cc(Br)c(O)c(Br)c1 (configuration not stated) | 26.9%
67 | Oc1c(C=Nc2cccc3nsnc23)ccc2ccccc12 | 109% (active)
68 | COc1ccccc1CNC(=O)c1cc(-c2cc(F)ccc2OC)n[nH]1 | 4.87%
69 | CN(C)S(=O)(=O)c1cccc(C(=O)N/N=C\c2ccco2)c1 | 3.26%

Row | Structure (SMILES) | inhibition
70 | O=C(NCc1ccco1)C1CCCN(S(=O)(=O)c2ccc(Cl)s2)C1 (configuration not stated) | 1.68%
71 | CCOc1cc(NC(=S)NCCCOC)c(OCC)cc1NC(=O)c1ccco1 | 1.89%
72 | C=CCNC(=O)CCCOc1cccc(C)c1 | -2.74%
73 | Cc1ccc(S(=O)(=O)N(C)C)cc1NC(=O)/C=C/c1cccs1 | 57.7% (active)
74 | NC(Cc1ccc(F)cc1)c1csc(Nc2nncc3ccccc23)n1 (configuration not stated) | -3.48%
75 | Cc1nc2ccc(C(=O)N3CCN(C(=O)C(C)(C)C)CC3)cc2n1C1CCCC1 | -2.3%
76 | C=CCNCCCCOc1ccccc1 | 73.8% (active)
77 | COc1ccc([C@H]2OC(=O)C[C@H]2C(=O)N2CCN(c3ccccc3F)CC2)cc1OC | -1.64%
78 | Cc1ccnc(N2CCC(C(=O)NC3CCCCCC3)CC2)n1 | 90.5% (active)
79 | CCOc1ccc(N(CC(=O)Nc2c(C)n(C)n(-c3ccccc3)c2=O)S(=O)(=O)c2ccc(Cl)s2)cc1 | 0.729%
80 | CC(NCc1ccco1)C(=O)N1CCCCC1 (configuration not stated) | 0.508%
81 | COc1cc(C(=O)OCc2ccc([N+](=O)[O-])cc2)cc(OC)c1OC | -0.924%
82 | CSc1ccc(CN2CCC2(C)C(=O)Nc2ccc(C)c(O)c2)cc1 (configuration not stated) | -2.34%
83 | COc1ccccc1/C=C1\SC(=O)N(CCC(=O)N(C)C2CCS(=O)(=O)C2)C1=O (configuration not stated) | 2.59%
84 | O=C(NCc1ccco1)c1nc2ncccn2n1 | -4.87%
85 | CCn1c2ccccc2c2cc(NC(=O)CSc3nnc(-c4ccccc4)n3-c3ccc(C)cc3)ccc21 | 0.529%
86 | O=C(Cc1cccs1)Nc1nnc(SCc2ccc(F)cc2)s1 | 0.676%
87 | Cc1ccc(S(=O)(=O)N[C@H](CO)C(C)C)cc1 | -1.39%
88 | Cc1cccc(OCC(=O)Nc2ccccc2F)c1 | 12.4%
89 | COc1ccc(-c2cc(-c3nnc(SCc4ccc([N+](=O)[O-])cc4)n3N)[nH]n2)cc1 | -2.18%
90 | Cc1c(CC(=O)N2CCN(C(=O)C3COc4ccccc4O3)CC2)c(=O)oc2c(O)c(O)ccc12 (configuration not stated) | 125% (active)
91 | C=CCc1cccc2cc(C(=O)Nc3ccc(NC(C)=O)cc3)c(=O)oc12 | 52.4% (active)
92 | CC(C)(C)CC(=O)Nc1nc(C(N)Cc2ccc(C(F)(F)F)cc2)cs1 (configuration not stated) | 14%
